# Results with a measured potency or affinity are listed apart. A number with no mark means an inactive call.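 Rule for the calls: active = a dose-response curve fit returns a half-maximal inhibitory concentration, extrapolated values included; inactive = the fit returns no such concentration.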
# Biological target: HMG-CoA reductase [Enterococcus faecalis] (UniProt Q9FD70)
# Test: inhibitors of E. faecalis class II HMGR, confirmation, biochemical, Enterococcus faecalis (AID 1233);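 note: 0% = full reaction carrier wells and 100% = background wells lacking mevalonate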
# Settings: purified E. faecalis HMGR, NADPH absorbance 340 nm kinetics; series mostly up to 100 µM; inhibition: at the top concentration
row,SMILES,inhibition [%]
1,COCCn1c(=N)c(C(=O)NCc2ccco2)cc2c(=O)n3cc(C)ccc3nc21,-6.17
2,CN(C)S(=O)(=O)N1CCN(S(=O)(=O)N2CCOCC2)CC1,-0.28
3,Cc1nc([N+](=O)[O-])c(Br)n1CC(=O)c1cccc([N+](=O)[O-])c1,-5.09
4,COn1c(SCc2ccc(C)cc2C)nc2ccccc2c1=O,0.13
5,O=C1CN(C(=O)CSc2nc3cc(Cl)ccc3c(=O)n2Cc2ccccc2)c2ccccc2N1,-1.36
6,COc1ccc(NCc2nnc(SCCN3CCCCC3)n2-c2ccc(C)cc2)cc1,-4.43
7,OCCC1CN(Cc2cccs2)CCN1Cc1ccccc1 (stereo not given),-9.42
8,CN(c1ccc(C(=O)N2CCCCC2)cc1)S(=O)(=O)c1ccccc1,-3.77
9,CC(C)OCP(=O)(c1ccccc1)c1ccccc1,-1.06
10,O=C(COC(=O)/C=C/c1cn(-c2ccccc2)nc1-c1cccnc1)Nc1ccc(Cl)cc1Cl,-18.4
11,Cc1cccc(NC(=O)CSc2ccc(-c3ccc4c(c3)OCO4)nn2)c1C,-26.3
12,O=C(COC(=O)CCS(=O)(=O)c1ccc(Cl)cc1)NCCc1ccccc1,-1.92
13,O=S(=O)(NCC1CCCO1)c1ccc2c(c1)OCCO2 (stereo not given),0.8
14,O=C(Nc1ccc(S(=O)(=O)Nc2ccccc2)cc1)C1COc2ccccc2O1 (stereo not given),-3.81
15,CCCCOc1ccccc1NC(=O)CC1SC(=NCC)N(CC)C1=O (stereo not given),-3.93
16,COc1ccc(C)cc1NC(=O)C(Sc1nnnn1C)c1ccccc1 (stereo not given),-3.54
17,CCN1CCCC1CNCC(O)COc1ccc(C(C)(C)C)cc1C (stereo not given),0.13
18,CC(C)NC(=S)N=Nc1c(O)[nH]c2ccc(C(C)C)cc12,-12
19,CCOC(=O)Cc1csc(SCC(=O)c2c(N)n(CC(C)C)c(=O)n(C)c2=O)n1,-4.67
20,COC(=O)c1ccc(C(NC(=O)OCc2ccccc2)/C(C)=C/[C@@H](C)C(=O)NCc2ccc(-c3ccccc3)cc2)cc1 (stereo not given in full),-5.32
